Source: PubChem BioAssay
Active and inactive are the calls of the source.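 How the source made its calls, unless noted: active means inhibition of the reporter signal at or above 50%; inactive means inhibition below 50%.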

Columns and labels:
[1] = inhibitors of TNFa-induced NFkB p65 translocation, primary screen, imaging, HUVEC, MLSMR starter and 10KST1 sets (AID 438;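 active means inhibition above 20% together with a positive visual image hit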;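 further: compound added about 3h40 before a 20 min TNFalpha stimulation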;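 on inhibition: signal is the nuclear over cytoplasmic p65 intensity ratio per well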); conditions: HUVEC TNFa-induced p65 nuclear translocation; cell count: measured here: nuclei count (cytotoxicity indicator), at 2.08 µM; inhibition: at 2 µM, stronger effect = higher value, 0% TNFa-plus-vehicle, 100% no-TNFa wells
[2] = reduction of polyQ htt aggregates in cells – imaging, exon1htt(103Q)mCFP cells, high-content imaging, primary screen (AID 483;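 active means visual image review flags a hit and inhibition of aggregation exceeds 20%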;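 further: compound exposure lasted 3 days before fixation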;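 on nuclei count: percent of the per-plate median nuclei count of sample wells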); conditions: exon1htt(103Q)mCFP cell line, aggregate imaging, at 2 µM; inhibition of aggregation: stronger effect = higher value; nuclei count: measured here: cell count, toxicity
[3] = endothelial E-selectin expression blockers – imaging, HUVEC, immunofluorescence, MLSMR starter and 10KST1 sets, primary screen (AID 487;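 active means visually confirmed hit in the image check and inhibition above 20%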;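 on inhibition: signal is fraction of cell area covered by stained E-selectin grains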;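 on nuclei count: 100% = median nuclei count of all wells on the same plate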); conditions: HUVEC TNFalpha-induced E-selectin immunofluorescence imaging, at 2 µM; inhibition: stronger effect = higher value; nuclei count: measured here: cell number, toxicity
[4] = molecular target: Voltage-gated potassium channel subunit beta-2 (Rattus norvegicus) (UniProt P62483); experiment: inhibitors of rat Kvbeta2 reductase activity – biochemical, NADPH fluorescence, primary screen (AID 622;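 active means fluorescence slope higher than the sample average by over 3 SD, cut at about -0.22 in these data, passing the limit was not always enough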;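 further: slope of raw intensity against log time taken from 70 to 1610 s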); conditions: recombinant KvBeta, 4-cyanobenzaldehyde reduction, at 10 µM, stronger effect = higher value
[5] = molecular target: Voltage-gated potassium channel subunit beta-2 (Rattus norvegicus) (UniProt P62483); experiment: enhancers of rat Kvbeta2 NADPH turnover – biochemical, NADPH fluorescence, primary screen (AID 623;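 active means NADPH fluorescence slope more negative than the mean of all samples by about 3 SD, 99.7% confidence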;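 further: fluorescence intensity change per second fitted from 20 to 320 s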); conditions: Recombinant KvBeta, NADPH fluorescence decrease slope, 10 min; at 10 µM; stronger effect = lower value
[6] = molecular target: Alpha-2C adrenergic receptor (Homo sapiens) (UniProt P18825); experiment: compounds altering alpha2C-coupled GIRK flux – cell-based, HEK293 alpha2C/GIRK1/2, thallium flux, primary screen (AID 624;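 active means fluorescence slope after compound addition differing from the mean of all screened samples at 99.7% confidence, in either direction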;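 further: slope of fluorescence ratio to pre-addition baseline per second over 15 to 24 s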); conditions: thallium flux BTC fluorescence, at 10 µM, actives lie on both sides
[7] = blockers of RIG-like receptor reporter activation – cell-based, Sendai virus stimulus, luciferase, 10K MLSCN set, TLR/RLR signaling modifier project, primary screen (AID 602276;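 active means inhibition at or above 50% at 10 µM; inactive means inhibition below 50%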;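 further: firefly luciferase from ISG56 promoter only with Renilla not read in this screen; 0% = Sendai virus plus DMSO and 100% = medium plus DMSO without virus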); conditions: HEK293 RL24 IRF3 luciferase reporter, at 10 µM, stronger effect = higher value
[8] = TLR3 IRF3 reporter activation blockers – cell-based, poly I:C stimulus, luciferase, 10K MLSCN set, primary screen (AID 602277); conditions: HEK293-TLR3 RL24 IRF3 luciferase reporter, at 10 µM, stronger effect = higher value

Sequence of Alpha-2C adrenergic receptor (Homo sapiens) (P18825 whole entry, looked up): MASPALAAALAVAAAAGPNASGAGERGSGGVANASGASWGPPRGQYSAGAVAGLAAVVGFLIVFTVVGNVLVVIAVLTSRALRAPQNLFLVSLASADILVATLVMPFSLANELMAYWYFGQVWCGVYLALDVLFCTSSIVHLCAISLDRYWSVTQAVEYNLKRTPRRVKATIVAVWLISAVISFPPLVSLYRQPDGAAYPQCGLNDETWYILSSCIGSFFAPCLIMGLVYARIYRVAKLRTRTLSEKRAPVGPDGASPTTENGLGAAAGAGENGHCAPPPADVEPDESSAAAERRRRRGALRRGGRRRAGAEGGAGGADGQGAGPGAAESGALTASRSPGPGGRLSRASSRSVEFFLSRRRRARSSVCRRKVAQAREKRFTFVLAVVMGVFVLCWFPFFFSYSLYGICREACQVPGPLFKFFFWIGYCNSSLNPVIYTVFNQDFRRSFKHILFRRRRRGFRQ
Sequence of Voltage-gated potassium channel subunit beta-2 (Rattus norvegicus) (P62483 whole entry, looked up): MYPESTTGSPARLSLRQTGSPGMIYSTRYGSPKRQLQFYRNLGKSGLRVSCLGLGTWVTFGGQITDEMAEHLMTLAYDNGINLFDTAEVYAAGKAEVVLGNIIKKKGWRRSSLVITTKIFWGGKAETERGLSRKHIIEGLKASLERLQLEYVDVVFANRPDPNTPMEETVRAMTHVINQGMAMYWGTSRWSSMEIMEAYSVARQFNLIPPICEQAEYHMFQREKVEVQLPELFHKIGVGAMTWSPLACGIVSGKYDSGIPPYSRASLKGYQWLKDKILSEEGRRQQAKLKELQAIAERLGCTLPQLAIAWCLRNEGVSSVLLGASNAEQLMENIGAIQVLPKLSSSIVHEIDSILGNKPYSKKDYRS

Row | SMILES | cell count [1] | inhibition [1] | inhibition of aggregation [2] | nuclei count [2] [%] | inhibition [3] | nuclei count [3] [%] | fluorescence slope [4] | NADPH fluorescence slope [5] | slope [6] | inhibition [7] | inhibition [8]
1 | Cc1[nH]nc2c1C(=O)CC(C)(C)C2 | 416 | -4.9% (inactive) | -16.7% (inactive) | 118 | -24.4% (inactive) | 117 | -0.347 (inactive) | -1.7e-05 (inactive) | 0.0065 (inactive) | -3.34% (inactive) | 17.1% (inactive)
2 | Cc1cccc(OCCNC(=O)c2ncn[nH]2)c1 | 228 | 4.2% (inactive) | 1.8% (inactive) | 100 | -263% (inactive) | 144 | -0.443 (inactive) | -1.6e-05 (inactive) | 0.00209 (inactive) | 5.98% (inactive) | 32.3% (inactive)
3 | CCCCOCCCNC(=O)c1cccs1 | 471 | 4.5% (inactive) | -4.3% (inactive) | 103 | -392% (inactive) | 139 | -0.443 (inactive) | -2.3e-05 (inactive) | 0.00349 (inactive) | 5.11% (inactive) | 25.1% (inactive)
4 | Cc1cccc2cc(CN(CCN3CCCC3)C(=O)NC3CCCCC3)c(=O)[nH]c12 | 641 | -7.5% (inactive) | -0.1% (inactive) | 84.8 | -7.3% (inactive) | 97 | -0.428 (inactive) | 1e-05 (inactive) | 0.00641 (inactive) | 12.6% (inactive) | 38.4% (inactive)
5 | C=C(Cl)COC(=O)[C@H]1C2C=CC(C2)C1C(=O)O (stereo partly drawn) | 347 | -5% (inactive) | -18.6% (inactive) | 96.9 | -29.7% (inactive) | 124 | -0.435 (inactive) | 5.3e-05 (inactive) | 0.00591 (inactive) | -6.49% (inactive) | 2.25% (inactive)
6 | O=C(CN1C(=O)CCS(=O)(=O)c2ccccc21)Nc1cccc(F)c1 | 383 | -6.8% (inactive) | -2.1% (inactive) | 113 | -27.1% (inactive) | 135 | -0.335 (inactive) | -4.5e-05 (inactive) | 0.00547 (inactive) | 1.07% (inactive) | 10.8% (inactive)
7 | Cc1cc(C)c(S(=O)(=O)Nc2cccnc2)c(C)c1 | 610 | -4.7% (inactive) | -11.3% (inactive) | 119 | -20.4% (inactive) | 113 | -0.614 (inactive) | -5.3e-05 (inactive) | 0.00327 (inactive) | 17.2% (inactive) | 15.7% (inactive)
8 | O=C(c1ccco1)N1CCN(c2ccc(Cl)cc2)CC1 | 173 | -5.1% (inactive) | -6.3% (inactive) | 82.3 | 12.5% (inactive) | 93 | -0.467 (inactive) | 7.7e-05 (inactive) | 0.00616 (inactive) | -73.4% (inactive) | -172% (inactive)
9 | OC(COc1ccc2ccccc2c1)CN1CCOCC1 (stereo not drawn) | 780 | 4.7% (inactive) | 3.4% (inactive) | 83 | -44.7% (inactive) | 95.6 | -0.441 (inactive) | -8.9e-05 (inactive) | 0.00562 (inactive) | 3.23% (inactive) | 11.9% (inactive)
10 | COc1cccc(Oc2cn[nH]c2-c2ccc(O)cc2O)c1 | 361 | 10.2% (inactive) | -13.9% (inactive) | 103 | -104% (inactive) | 101 | -0.453 (inactive) | 4.8e-05 (inactive) | 0.0038 (inactive) | -4.4% (inactive) | 12.8% (inactive)
11 | Cc1ccc2[nH]c3c(c2c1)CCc1cn[nH]c1-3 | 410 | 5.1% (inactive) | -4.7% (inactive) | 71.7 | 27.4% (inactive) | 105 | -0.481 (inactive) | -1.8e-05 (inactive) | 0.00393 (inactive) | -22.4% (inactive) | -73.4% (inactive)
12 | CCOC(=O)c1ccc(COC(=O)c2cc3ccccc3oc2=O)o1 | 607 | -1.2% (inactive) | 1.7% (inactive) | 101 | -39.1% (inactive) | 96.9 | -0.48 (inactive) | 1.6e-06 (inactive) | 0.00426 (inactive) | -6.72% (inactive) | -32.7% (inactive)
13 | COc1cc2c(cc1NC(=O)COC(=O)Cn1cnc3ccccc31)oc1ccccc12 | 403 | 7.7% (inactive) | -10.9% (inactive) | 86.8 | -2.1% (inactive) | 110 | -0.533 (inactive) | -2.6e-05 (inactive) | 0.00618 (inactive) | 20.9% (inactive) | 9.12% (inactive)
